Source: PubChem BioAssay AID588492 (Sanford-Burnham Center for Chemical Genomics, 2011)
Screen size: about 360,000 compounds; about 2,300 (0.64%) were called active. This is one part of a sample in which actives are shown more often than they occur. Unmarked numbers belong to inactive results.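 How the source made its calls: active means compounds giving at least 50% protection of heart cells from peroxide-induced death in the single-dose screen, raw or plate-pattern-corrected value; inactive means the rest.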

test: cardioprotection against H2O2-induced cell death, primary screen, uHTS, H9c2 cells, ATPLite luminescence (AID 588492); conditions: H9c2 cardiomyocytes, H2O2 injury protection, 2 h, at 20 µM, active compounds read high;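 further: 0% = DMSO wells with peroxide and 100% = DMSO wells without peroxide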

Row | Structure (SMILES) | protection from H2O2 cell death
1 | S=c1[nH]c2ccccc2c2ccccc12 | 50.1% (active)
2 | Cc1ccc(S(=O)(=O)N(C)CC(=O)OCC(=O)Nc2ccccc2)cc1 | -0.1%
3 | CCOc1cc(-c2cc(-c3ccc(NC(C)=O)cc3)nc(N)c2C#N)ccc1O | 65.8% (active)
4 | Cc1cc(C)n(C(=O)c2ccc(C)c(S(=O)(=O)N3CCOCC3)c2)n1 | 15.2%
5 | O=C(c1ccccc1)N1CCN(C(=O)c2cc3nc(-c4ccccc4)cc(C(F)(F)F)n3n2)CC1 | 11.3%
6 | O=C(c1cccnc1)N1CCN(S(=O)(=O)c2cccs2)CC1 | 10.1%
7 | O=C(COC(=O)c1cccc(Cl)c1)NC1CCCCCCC1 | -3.2%
8 | C[C@@H]1C(c2ccc(F)cc2)=NN(c2ccc(Br)cc2)[C@H]1C(=O)N1CCOC1=O | -1.3%
9 | CCCCC(=O)Nc1ccc2c(c1)C(=O)NC2=O | 9.9%
10 | CCN1C(=O)[C@@H]2[C@@H]3CN(S(=O)(=O)c4ccccc4C)[C@@H](c4ccc(Cl)cc4)[C@@H]3C(=O)C[C@@H]2C1=O | 8.3%
11 | Cc1cc(C)c(S(=O)(=O)c2ccc(F)cc2C)c(=O)[nH]1 | 11.1%
12 | CCN(CC)c1ccc(C(=O)NNC(=O)CCc2nc3ccccc3c(=O)[nH]2)cc1 | 56.2% (active)
13 | O=C(CCN1C(=O)C2C3C=CC(C3)C2C1=O)Nc1ccccc1F (stereo not given) | -1.8%
14 | Cc1cc(C)c2nc(N3CCC(C(=O)NCCN4CCOCC4)CC3)sc2c1 | -1.3%
15 | COc1ccc(CC(=O)NCC(=O)N/N=C/c2cc(Br)ccc2OC)cc1 | 52.8% (active)
16 | COc1ccc(S(=O)(=O)NC(=O)C2(C)CCN2C(=O)COc2ccc(Cl)cc2)cc1 (stereo not given) | 5.6%
17 | OCC1(Cc2ccccc2C(F)(F)F)CCN(Cc2cccc3cnccc23)CC1 | -2.8%
18 | CCCn1c(SCC(=O)Nc2ccc(C)c(S(=O)(=O)N3CCOCC3)c2)n[nH]c1=O | 6.6%
19 | COc1ccc2oc(C(=O)N(CC(C)C)C3CCS(=O)(=O)C3)c(C)c2c1 (stereo not given) | 2.8%
20 | O=C(Nc1ccccc1)c1cc2ccccc2[nH]1 | 3.8%
